Screening results as filed in PubChem.
Only some compounds are listed: those with a hit (about 3.1% of all), similar ones and a draw of the others.
MITF TRPM1 HTS = activators of MITF-driven TRPM1 promoter reporter, primary screen, cell-based, SK-MEL-5, luciferase, single point; AID 588334, 2011; activation, % at 12.5 µM; SK-MEL-5 TRPM1-promoter luciferase, 24 h; % of positive control, neutral wells = 0; actives 0.75% (n = 300,000);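 active means mean activation of at least 80% with every replicate also reaching 80%; inconclusive means mean reaches 80% but some replicate falls short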;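 further: 0% = neutral control wells and 100% = parthenolide positive control wells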
Wnt act = Wnt/beta-catenin pathway activators, primary screen, cell-based, plate reader, single point; Wnt/beta-catenin reporter cell assay, activator; activation, % at 9.35 µM; actives 1.2% (n = 300,000); AID 743398, 2014; in the data active means activation above about 30%, passing the limit was not always enough; inconclusive means no clear call, values can overlap the other calls;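 further: 0% = neutral control wells and 100% = positive control wells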
Statin myotox sup = suppressors of statin myotoxicity in C2C12 myotubes, primary screen, cell-based, single point, plate reader; actives 0.78% (n = 330,000); rescue of ATP level, % at 7.49 µM; C2C12 myotubes + simvastatin, ATP luminescence, 48 h; scaled: DMSO 0, geranylgeraniol control 100; AID 602340, 2012;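 active means mean ATP rescue above about 67%, or every replicate alone reaching that limit, limit read from the data, passing the limit was not always enough; inconclusive means no clear call, values can overlap the other calls; inactive means mean under the limit and some replicate under it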;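 further: myotubes were challenged with 10 µM simvastatin during compound exposure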
Rtt109 HAT inh = inhibitors of C. albicans Rtt109/Vps75 HAT, primary screen, biochemical, ThioGlo CoA-SH fluorescence, plate reader | purified Rtt109/Vps75, 4 h | inhibition, % at 34.9 µM | actives 0.16% (n = 330,000);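 active means inhibition of at least 50% in every replicate; inconclusive means best replicate reaches 50% inhibition but some replicates fall short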
Target sequence (Q5AAJ8 whole entry, looked up): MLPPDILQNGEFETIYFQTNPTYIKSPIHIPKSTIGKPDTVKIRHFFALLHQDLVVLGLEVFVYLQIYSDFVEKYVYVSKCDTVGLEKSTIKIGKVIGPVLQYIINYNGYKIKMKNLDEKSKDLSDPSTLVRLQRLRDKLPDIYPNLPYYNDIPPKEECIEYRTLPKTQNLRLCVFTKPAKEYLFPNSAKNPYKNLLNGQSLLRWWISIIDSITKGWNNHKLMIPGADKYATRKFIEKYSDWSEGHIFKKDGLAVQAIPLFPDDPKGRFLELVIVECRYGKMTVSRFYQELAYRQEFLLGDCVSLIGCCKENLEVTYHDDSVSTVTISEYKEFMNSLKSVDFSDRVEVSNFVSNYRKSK
esBAF inh = Bmi1 luciferase reporter increase in mESCs, primary screen, esBAF inhibitor project, mouse ES cells, Bmi1 luciferase knock-in, single point | reporter increase, % at 12.5 µM | actives 2% (n = 350,000) | 24 h; 100% = twice the neutral-well signal; in the data active means activation above about 40%; inconclusive means no clear call, values can overlap the other calls;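 further: 0% = median of the plate's neutral control wells and 100% = double that signal; a rise in the Bmi1 reporter signal indicates esBAF inhibition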
* hit, by the source's call; ? = inconclusive; . = no result shown; + = active, no number.

SMILES	MITF TRPM1 HTS	Wnt act	Statin myotox sup	Rtt109 HAT inh	esBAF inh
COc1ccc(-c2nc(CC(=O)O)cs2)cc1	.	-1.2	105.2*	-8.0	19.8
O=C(CN1C(=O)CCC1=O)Nc1nc(-c2nc3ccccc3s2)cs1	92.0*	9.8	.	14.5	39.5
CCOc1ccc(C2C(C(=O)c3ccco3)=C(O)C(=O)N2CCCn2ccnc2)cc1 (stereo not given)	12.7	26.5	-2.7	-0.3	53.8*
CCN(Cc1ccncc1)C(=O)c1cc(COc2ccc(OC)cc2Cl)on1	76.9	28.1	-3.6	1.5	71.9*
CCCCN1C(=O)C(=O)N(c2ccccc2)C1=S	121.9*	0.8	.	-2.5	.
NC(=O)c1ccccc1N/C=C/C(=O)c1ccc(Cl)cc1	17.5	0.5	.	-9.1	.
C[C@@H]1CN([C@@H](C)CO)C(=O)c2cc(NC(=O)C3CC3)ccc2O[C@@H]1CN(C)Cc1ccncc1	.	.	3.8	.	1.5
CCC(=O)N(C)C[C@@H]1Oc2cc(C#Cc3ccncc3)ccc2S(=O)(=O)N([C@H](C)CO)C[C@H]1C	.	.	25.9	.	4.3
C[C@H](CO)N1C[C@H](C)[C@H](CN(C)S(=O)(=O)c2ccc(Cl)cc2)Oc2c(NC(=O)c3ccncc3)cccc2C1=O	.	.	-5.7	.	3.9
C/C=C/C(=O)OCC(=O)NC(=O)NC(C)C	-0.2	-0.5	100.8*	-11.7	-4.7
O=C(Nc1ccc(Cl)c(S(=O)(=O)N2CCCCC2)c1)C1=COCCO1	6.3	-2.4	-1.8	51.9*	3.4
Cc1noc(C)c1S(=O)(=O)Nc1ccc2c(c1)CC(=O)N([C@H](C)CO)C[C@H](C)[C@@H](CN(C)Cc1ccc(Cl)c(Cl)c1)O2	.	.	133.8*	.	9.5
C[C@@H]1CN([C@H](C)CO)S(=O)(=O)c2ccc(C3=CCCC3)cc2O[C@H]1CN(C)Cc1ccncc1	.	.	-55.9	.	-3.5
Nc1nonc1C(=O)N/N=C\c1cc2c(cc1Cl)OCO2	-2.0	-0.1	-6.2	-2.4	17.2
CCC(C)(C)NC(=O)CN(C(=O)CNS(=O)(=O)c1ccccc1)c1ccccc1	9.2	0.2	100.7*	13.2	-3.5
O=C(C[C@H]1CC[C@H](NS(=O)(=O)c2ccc(F)cc2)[C@H](CO)O1)N1CCC(Cc2ccccc2)CC1	.	.	-6.8	.	-3.9
CCn1cc(C(=O)NCc2cccc(F)c2)c(=O)c2cc(F)c(N3CCN(C(=O)c4ccco4)CC3)cc21	-31.1	.	78.7*	6.0	22.9
O=C(CSc1n[nH]c(=O)n1C1CC1)c1ccc2c(c1)OCCO2	.	38.0*	.	.	.
O=C(NC1CCCCC1)C1CCN(C(=O)NCc2ccccc2)CC1	3.4	-3.3	103.4*	5.9	1.1
CN1CCN(C(=O)C[C@@H]2C[C@H]3c4cc(NC(=O)Cc5ccncc5)ccc4O[C@H]3[C@@H](CO)O2)CC1	.	.	1.6	.	-3.7
COc1cccc(S(=O)(=O)N[C@H]2CC[C@@H](CCn3cc(-c4ccccn4)nn3)O[C@@H]2CO)c1	.	.	-3.2	.	-0.4
CSc1nc(N2CCOCC2)c2c3c(sc2n1)CCC3	-5.0	-1.5	97.6*	1.9	-5.5
O=C(CSc1ccccc1)Nc1ccc2c(c1)OCO2	89.2*	23.5	6.1	-1.7	44.1*
COc1cccc(S(=O)(=O)Nc2ccc3c(c2)C(=O)N(C)[C@H]2CC[C@H](CC(=O)Nc4ccc(C(C)C)cc4)O[C@@H]2CO3)c1	.	.	-42.0	.	4.2
COc1ccc(NC(=O)N(C)C[C@@H]2Oc3ccc(NS(=O)(=O)c4c(C)noc4C)cc3C(=O)N([C@H](C)CO)C[C@H]2C)cc1	.	.	20.4	.	-1.4
SMILES	MITF TRPM1 HTS	Wnt act	Statin myotox sup	Rtt109 HAT inh	esBAF inh
Cc1noc(C)c1NC(=O)Nc1cccc2c1O[C@H](CN(C)C(=O)Nc1ccc(C(F)(F)F)cc1)[C@H](C)CN([C@@H](C)CO)C2=O	.	.	4.8	.	-3.1
CNC(=O)C[C@H]1CC[C@@H]2[C@H](COc3ccc(NC(=O)Nc4cccc(C)c4)cc3C(=O)N2C)O1	.	.	3.9	.	3.6
Cc1cc(C)c2c(N)c(C(=O)NC3CCCC3)sc2n1	29.4	10.1	-2.7	-1.2	35.3
CCOC(=O)C1(Cc2cccc(OC)c2)CCCN(C(=O)CCc2cccnc2)C1 (stereo not given)	70.3	9.1	.	12.3	.
CCCNC(=O)C[C@H]1CC[C@@H]2[C@H](COc3ccc(NC(=O)NC(C)C)cc3C(=O)N2C)O1	.	.	2.9	.	1.5
C[C@@H]1CN([C@H](C)CO)C(=O)c2cccc(NC(=O)c3nc4ccccc4s3)c2O[C@@H]1CN(C)C(=O)Nc1cccc2ccccc12	.	.	80.6*	.	6.1
Cc1ccc(NC(=O)c2ccc3nc[nH]c3c2)c(O)c1	27.1	6.9	3.3	2.3	50.5*
O=C(C[n+]1cccc(Br)c1)c1ccc(-c2ccccc2)cc1	14.9	1.6	-17.4	7.6	44.4*
C[C@H]1CN([C@@H](C)CO)C(=O)c2cc(NC(=O)C3CCCCC3)ccc2O[C@H]1CN(C)C	.	.	0.3	.	-6.5
CCOC(=O)CSc1nc2ccccc2c(=O)n1NC(=O)c1ccccc1	49.3	38.5*	-4.8	12.8	10.6
O=C(NCC[C@H]1CC[C@@H](NS(=O)(=O)c2ccccc2)[C@H](CO)O1)c1ccccc1F	.	.	-0.8	.	-0.2
CCC(=O)N[C@@H]1CC[C@@H](CC(=O)NCc2cc(F)cc(F)c2)O[C@@H]1CO	.	.	12.7	.	-0.3
Cc1ccccc1S(=O)(=O)N1CC[C@@H]2[C@H]1c1cc(Br)ccc1N(C)[C@H]2CO	.	.	-42.9	.	1.2
O=C(O)c1ccccc1SCc1csc(-c2ccccc2)n1	-4.8	5.0	10.6	3.4	46.7*
COCC(=O)Nc1ccc2c(c1)C(=O)N(C)[C@@H]1CC[C@@H](CC(=O)NCCc3ccccc3)O[C@H]1CO2	.	.	15.0	.	-3.3
CC1CCCN(C(=O)CCc2nnc(-c3ccc4c(c3)OCO4)o2)C1 (stereo not given)	22.4	14.1	0.3	2.5	42.1*
CCC(=O)N(C)C[C@@H]1Oc2cc(C3=CCCCC3)ccc2S(=O)(=O)N([C@@H](C)CO)C[C@H]1C	.	.	-23.6	.	.
C[C@H]1CN([C@@H](C)CO)C(=O)c2cccc(NC(=O)c3ccc(-c4nccs4)cc3)c2O[C@@H]1CN(C)S(=O)(=O)c1ccc(F)cc1	.	.	10.9	.	1.3
NC(N)=NC(=S)Nc1ccc(Cl)cc1	25.7	7.2	8.8	4.3	46.7*
Cc1ccc(/C=C/C(=O)Nc2ncc(C)s2)o1	100.6*	-1.2	.	1.8	.
N#Cc1ccccc1NC(=O)c1ccc2c(c1)OCCO2	.	5.9	-1.7	-0.9	44.9*
